Compound activity deposited in PubChem by National Center for Advancing Translational Sciences (NCATS).
This is a sample that favours compounds with a hit; in the whole collection about 19% have one here.
HT1080 IDH1KD tx – qHTS for induction of synthetic lethality in tumor cells producing 2HG: qHTS for the HT-1080-IDH1KD cell line. HT-1080 IDH1 knockdown viability, ATP luminescence, 48 h. Potency, µM (series often up to 46.1 µM), hits mostly cytotoxic. 360,000 tested, 2% active. AID 686971, 2013
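% activity derives from luminescence (CellTiter-Glo), normalised to DMSO and no-cell wells. HT-1080-IDH1KD cells, 750/well, had 48 h compound exposure at 37 °C.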
HT1080-NT tox – qHTS for induction of synthetic lethality in tumor cells producing 2HG: qHTS for the HT-1080-NT fibrosarcoma cell line; HT-1080-NT fibrosarcoma viability, CellTiter-Glo ATP luminescence, 48 h; AID 686970, 2013; Potency, µM (top dose mostly 46.1 µM), most hits filed as cytotoxic; 360,000 tested, 1.6% active;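 further: NT is the 2HG producing partner of a matched IDH1 knockdown line; nearly all actives have a fitted effect of over 55% in size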
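Luminescent CellTiter-Glo readout after 48 hours of compound exposure at 37 degrees C defined viability of HT-1080-NT cells. Activity was normalized to DMSO wells and cell-free media wells; concentration-response curves were fitted and assigned curve classes.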
DT40 TDP1 CPT – qHTS for Inhibitors of human tyrosyl-DNA phosphodiesterase 1 (TDP1): qHTS in cells in presence of CPT | Potency, µM (titrated, usually from 46.2 µM), usual class: inhibitors | chicken DT40 Tdp1-/-;hTDP1 cells + 20 nM CPT, ATP luminescence, 48 h | AID 686979, 2013 | 420,000 tested, 12% active; further: nearly all actives have a fitted effect of over 55% in size
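Cell growth measured by CellTiter-Glo luminescence after a minimum 48 h, 37 C compound exposure with 20 nM CPT in Tdp1-knockout DT40 cells stably expressing hTDP1, seeded 400/well; qHTS titration format.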
IL1B secr inh – qHTS for Inhibitors of Inflammasome Signaling: IL-1-beta AlphaLISA Primary Screen. AID 743279, 2014. THP-1 LPS/ATP IL-1B secretion, AlphaLISA, 16 h; active compounds read low. 360,000 tested, 4.7% active. activity change, % at 57.5 µM; in the data active means activity change below about -50%; inconclusive means mostly about -30% to -49%
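THP-1 cells pretreated 1 hr with compounds (up to 57.5 uM final), then stimulated with LPS (250 ng/mL final) plus ATP (1.25 mM final); secreted IL-1B measured by AlphaLISA after 16 hr, decreased signal indicating inhibition.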
DT40 TDP1 no CPT – qHTS for Inhibitors of human tyrosyl-DNA phosphodiesterase 1 (TDP1): qHTS in cells in absence of CPT | AID 686978, 2013 | DT40 Tdp1-/- hTDP1 cells, no CPT, ATP luminescence, 48 h | 420,000 tested, 15% active | Potency, µM (series often up to 46.2 µM), hits mostly inhibitors; further: nearly all actives have a fitted effect of over 55% in size
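No-CPT arm: Tdp1-/-;hTDP1 DT40 cells (400/well) plus compounds, incubated ≥48 hr at 37 °C. Readout CellTiter-Glo luminescence.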
Numbers stand for hits. Unless noted, the call rests on the fitted dose curve; in most records, active means well fitted curve in the direction sought with a large enough effect; inconclusive means small, poorly fitted or top-dose-only effect, or another doubt; inactive means no such curve, though single readings can be large; an effect the other way counts as inactive or inconclusive.

Cn1c(=O)c2c(-c3ccccc3)n(-c3ccccc3N)cc2n(C)c1=O was read as HT1080 IDH1KD tx inactive, HT1080-NT tox inactive, DT40 TDP1 CPT inconclusive, IL1B secr inh inactive and DT40 TDP1 no CPT inconclusive.
For CN1c2ccccc2Sc2cc(N)ccc21 the results were HT1080 IDH1KD tx inactive, HT1080-NT tox inconclusive, DT40 TDP1 CPT inactive, IL1B secr inh inactive and DT40 TDP1 no CPT 16µM.
Screening CCN(CC)CC(=O)Nc1c(C)cccc1C returned HT1080 IDH1KD tx inactive, HT1080-NT tox inconclusive, DT40 TDP1 CPT inactive, IL1B secr inh inactive and DT40 TDP1 no CPT inactive.
Screening COc1ccc2nc(NC(=O)Cn3cnc4ccccc4c3=O)sc2c1 returned HT1080 IDH1KD tx inactive, HT1080-NT tox inactive, DT40 TDP1 CPT inactive, IL1B secr inh inactive and DT40 TDP1 no CPT inactive.
`CC(C)(C)NC(=O)C(c1ccc(C(F)(F)F)cc1)n1c(=O)c(-c2cc3ccccc3[nH]2)nc2ccccc21` (stereo not drawn) gave HT1080 IDH1KD tx 20.6µM, HT1080-NT tox inconclusive, DT40 TDP1 CPT inconclusive, IL1B secr inh inactive and DT40 TDP1 no CPT inconclusive.
`Cc1ccc(NC(=O)NC2CCCCCCC2)c(C)c1` gave HT1080 IDH1KD tx inactive, HT1080-NT tox inactive, DT40 TDP1 CPT inactive, IL1B secr inh inactive and DT40 TDP1 no CPT inactive.
CCOC(=O)[C@@H](NC(=O)/C=C/[C@H]1O[C@@H](n2ccc(=O)[nH]c2=O)[C@H](O)[C@@H]1O)C(C)C was read as HT1080 IDH1KD tx inactive, HT1080-NT tox inactive, DT40 TDP1 CPT inactive, IL1B secr inh inactive and DT40 TDP1 no CPT inactive.
`Cc1ccc(-c2cn(-c3ccc(SC(F)F)cc3)c3[n+]2CCC3)cc1` gave HT1080 IDH1KD tx inconclusive, HT1080-NT tox inactive, DT40 TDP1 CPT 0.65µM, IL1B secr inh inconclusive and DT40 TDP1 no CPT 0.46µM.
COc1cccc2cc(C(=O)NC3CC4CCC3C4)oc12 (stereo not drawn) was read as HT1080 IDH1KD tx inactive, HT1080-NT tox inactive, DT40 TDP1 CPT inconclusive, IL1B secr inh inactive and DT40 TDP1 no CPT inconclusive.
`Cc1nc2ccc(-c3nc4ccc(N)cc4[nH]3)cc2[nH]1` gave HT1080 IDH1KD tx inactive, HT1080-NT tox inactive, DT40 TDP1 CPT 2.9µM, IL1B secr inh inactive and DT40 TDP1 no CPT 4.1µM.
`CNC(=O)Nc1ccccc1NC(=O)NC` gave HT1080 IDH1KD tx inactive, HT1080-NT tox inactive, DT40 TDP1 CPT inactive, IL1B secr inh inactive and DT40 TDP1 no CPT inactive.
Screening CCCN(CCC)C[C@@H]1CCCCN1CCNC(=O)N1c2ccccc2C(=O)Nc2cccnc21 returned DT40 TDP1 CPT inactive and DT40 TDP1 no CPT inactive.
Screening Cc1cc(C)c(C#N)c(Nc2cccc(C)c2C)n1 returned HT1080 IDH1KD tx inactive, HT1080-NT tox inactive, DT40 TDP1 CPT inactive, IL1B secr inh inactive and DT40 TDP1 no CPT inactive.
`CN1OC[C@@H]2CN[C@H](c3cccc(-c4ccc(C#N)cc4)c3)C[C@@H]21` gave HT1080 IDH1KD tx inactive, HT1080-NT tox inactive, DT40 TDP1 CPT inconclusive, IL1B secr inh inactive and DT40 TDP1 no CPT inconclusive.
For COc1ccc(CNC(=O)C2CCCN(S(=O)(=O)N3CCC(C)CC3)C2)c(OC)c1 (stereo not drawn) the results were HT1080 IDH1KD tx inactive, HT1080-NT tox inactive, DT40 TDP1 CPT inactive, IL1B secr inh inactive and DT40 TDP1 no CPT inactive.
`CC(=O)N1c2ccc(S(=O)(=O)NCCC(=O)N3CCCC(C)C3)cc2CC1C` (stereo not drawn) gave HT1080 IDH1KD tx inactive, HT1080-NT tox inactive, DT40 TDP1 CPT 18µM, IL1B secr inh inactive and DT40 TDP1 no CPT inconclusive.
Screening CC(C)C1C(=O)N(Cc2cn(CCC3OCCO3)nn2)CCS(=O)(=O)N1Cc1ccc(-c2ccccc2Cl)cc1 (stereo not drawn) returned HT1080 IDH1KD tx inconclusive, HT1080-NT tox inconclusive, DT40 TDP1 CPT 16µM, IL1B secr inh inconclusive and DT40 TDP1 no CPT 15µM.
For Cc1[nH]nc(-c2ccc(O)cc2O)c1-c1nc2ccccc2s1 the results were HT1080 IDH1KD tx inconclusive, HT1080-NT tox inconclusive, DT40 TDP1 CPT inconclusive, IL1B secr inh -82 and DT40 TDP1 no CPT inconclusive.
